# From PubChem BioAssay
# HT1080NT lethal = kills 2HG-producing HT-1080-NT fibrosarcoma cells; HT-1080-NT fibrosarcoma viability, CellTiter-Glo ATP luminescence, 48 h; Potency, µM (doses to about 46.1 µM), for the others: at the highest dose activity, negative = less viability, actives largely listed as cytotoxic; 360,000 compounds, 1.6% hits;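 note: NT is the 2HG producing partner of a matched IDH1 knockdown line; 0% = DMSO-treated cells and -100% = media-only wells without cells; nearly all actives have a fitted effect of over 55% in size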
#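 Toxicity toward the 2HG-producing NT line was scored as %Activity, normalised to DMSO and no-cell wells, from CellTiter-Glo luminescence after 48 hours' treatment.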
# TGFb inhibitor = blocks TGF-b signaling | HepG2 CAGA-GFP TGF-b/SMAD3 reporter, GFP fluorescence, 18 h; TGF-beta stimulated, 500 pg/mL final | Potency, µM (highest dose often 46.1 µM), for the others: at the top dose activity, negative = inhibition, most hits filed as inhibitors | 410,000 compounds, 1.2% hits | AID 588855; note: % is set by controls: 0 for no effect and ±100 for the full control effect; nearly all actives have a fitted effect of over 65% in size
#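 HEPG2 CAGA-GFP cells (1000/well, DMEM with 1% FBS) were pre-incubated 2 h at 37 degrees C, given compound by pin tool, then stimulated with TGF-beta at 500 pg/mL final for 18 h before per-cell GFP fluorescence imaging.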
# HT1080 IDH1KD tx = toxicity to HT-1080 IDH1 knockdown cells (counter line) | HT-1080 IDH1 knockdown viability, ATP luminescence, 48 h | Potency, µM (series often up to 46.1 µM), inactives show at the top dose activity, negative = toxicity, usual class: cytotoxic | 360,000 compounds, 2% hits;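 note: 0% = DMSO wells and -100% = cell-free medium wells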
#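 Knockdown cells (IDH1KD HT-1080) received compounds 2 h after plating at 750 cells/well and were kept 48 h at 37 °C in 5% FBS RPMI. A CellTiter-Glo luminescence read gave % activity for curve fitting.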
# HepG2 tox = kills HepG2 cells in TGF-b inhibitor counter-screen | HepG2 CAGA-GFP viability, ATP luminescence, 18 h | Potency, µM (top dose mostly 46.1 µM), inactives show top-dose activity change, negative = cytotoxicity, hits mostly cytotoxic | AID 588856 | 410,000 compounds, 0.76% hits
#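 CellTiter-Glo luminescence gave cytotoxicity after 18 hours at 37 degrees C. The cells were HepG2 CAGA-GFP in 1% FBS DMEM, stimulated with 500 pg/mL TGF-beta after compound addition. %Activity was normalised to no-cell wells (complete cell-killing) and DMSO (no toxicity), and curves were fitted and classified.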
# TDP1 cell CPT = DT40-hTDP1 cell growth loss with CPT | chicken DT40 Tdp1-/-;hTDP1 cells + 20 nM CPT, ATP luminescence, 48 h | Potency, µM (series often up to 46.2 µM), inactives show at the highest dose activity change, negative = growth inhibition, usual class: inhibitors | 420,000 compounds, 12% hits; note: % is set by controls: 0 for no effect and ±100 for the full control effect; nearly all actives have a fitted effect of over 55% in size
#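 Cell growth measured by CellTiter-Glo luminescence after a minimum 48 h, 37 C compound exposure with 20 nM CPT in Tdp1-knockout DT40 cells stably expressing hTDP1, seeded 400/well; qHTS titration format.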
# DT40 TDP1 no CPT = qHTS for Inhibitors of human tyrosyl-DNA phosphodiesterase 1 (TDP1): qHTS in cells in absence of CPT; DT40 Tdp1-/- hTDP1 cells, no CPT, ATP luminescence, 48 h; Potency, µM (top dose mostly 46.2 µM), inactives show top-dose activity change, negative = growth inhibition, most hits filed as inhibitors; 420,000 compounds, 15% hits; AID 686978, 2013; note: % is set by controls: 0 for no effect and ±100 for the full control effect; nearly all actives have a fitted effect of over 55% in size
#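 Growth kinetics read by CellTiter-Glo luminescence after ≥48 hr at 37 °C. Cells: DT40 Tdp1-/- stably carrying human TDP1, 400 per well, compound exposure in the absence of CPT (DMSO vehicle).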
# Starred values were filed as active, the others as inactive; i = inactive; ? = inconclusive; nt = not tested or not shown; [ ] = remark or other dose. Shown are actives, neighbours in structure and some others; about 17% of the full set was active somewhere. Calls come from the whole dose curve; as a rule, active = well fitted curve in the direction sought with a large enough effect; inconclusive = small, poorly fitted or top-dose-only effect, or another doubt; inactive = no such curve, though single readings can be large; an effect the other way counts as inactive or inconclusive. Potency is the fitted concentration of half-maximal effect.
SMILES,HT1080NT lethal,TGFb inhibitor,HT1080 IDH1KD tx,HepG2 tox,TDP1 cell CPT,DT40 TDP1 no CPT
O=C(Nc1ccc(F)cc1)C(c1ccccc1)N1CCN(c2cccc(C(F)(F)F)n2)CC1 (stereo unspecified),-1%,nt,-20%,nt,?,?
Cc1cc(Nc2ccccc2)nc(N2CCN(C(=O)c3ccc4c(c3)OCO4)CC2)n1,-4%,-2%,-4%,-19%,?,?
Nn1c(-c2ccccc2)nc2ccccc2c1=O,0%,1%,3%,-12%,-1%,-3%
COc1ccc(NC(=O)C2CC(=O)N(c3ccccc3F)C2)cc1S(=O)(=O)N1CCCCC1 (stereo unspecified),13%,9%,10%,-32%,-13%,?
Cc1ccc2c(c1)CCCN2C(=O)c1cnn2c1NC(=C1CC1)C=C2C(F)F,nt,-13%,nt,-9%,10µM*,10µM*
OCCCNCc1ccc(N(c2ccccc2)c2ccccc2)cc1,?,?,16µM*,-98%,16µM*,21µM*
COc1ccc(NC(=O)c2c(C)oc3ccc(O)c(CN4CCOCC4)c23)cc1,nt,-8%,nt,-10%,-21%,3%
Cc1nc(-c2ccc(S(=O)(=O)NCc3ccc(OC(C)C)cc3)cc2)co1,nt,-6%,nt,-24%,?,26µM*
CC1CCCN(Cc2c(O)ccc3c(=O)c(-c4ccccc4Cl)c(C(F)(F)F)oc23)C1 (stereo unspecified),nt,0%,nt,-11%,1%,0%
CCCCC(=O)N/N=C/c1ccc(Sc2cccc3cccnc23)o1,?,?,?,2%,?,23µM*
COc1ccc(NC(=O)N(CCC(C)C)C(C)c2cccs2)c(OC)c1 (stereo unspecified),nt,-30%,nt,-26%,?,18µM*
Cc1c(C(=O)O)sc2nc3n(c(=O)c12)CCCCC3,3%,-8%,6%,0%,3%,-3%
CCOc1ccccc1NC(=O)c1c(NCc2ccc(OC)c(OC)c2OC)sc2c1CCC(C)C2 (stereo unspecified),nt,-22%,nt,-10%,?,18µM*
O=C(NCCOc1nc(N2CCOCC2)nc(N2CCOCC2)n1)Nc1ccccc1,-6%,-26%,-25%,-17%,-26%,?
O=C(CSc1cccc[n+]1[O-])c1ccc(Cl)s1,?,4%,?,-20%,0.73µM*,1.3µM*
CCOc1cccc2cc(-c3nc4sc(C(=O)Nc5ccc(C)cc5)c(C)c4c(=O)[nH]3)c(=O)oc12,nt,i,nt,-4%,-2%,-7%
O=C(O)c1cccnc1SC1CC(=O)N(Cc2ccccc2)C1=O (stereo unspecified),21%,4%,24%,30%,15µM*,21µM*
CC(C)(C)c1ccc(C(=O)N2CCC(=O)N(C(COCc3ccccc3)Cc3ccccc3)CC2)cc1 (stereo unspecified),?,?,-13%,-61%,15µM*,21µM*
O=C(CCCSc1nc2ccccc2[nH]1)N1CCN(c2ccc([N+](=O)[O-])cc2)CC1,7%,12%,3%,4%,10µM*,8.2µM*
CC1=CC(C)C(=O)N(C)C(C)=C1 (stereo unspecified),10%,0%,1%,-19%,24%,0%
CCCCc1cc(=O)oc2cc(C)cc(OCC(=O)NCC3CCC(C(=O)O)CC3)c12 (stereo unspecified),2%,14%,4%,-3%,-4%,-5%
Cn1c(N)c(C(=O)COC(=O)C2(c3ccc(F)cc3)CCCC2)c(=O)n(C)c1=O,-23%,-2%,-17%,4%,?,18µM*
Cc1cc(NC(=O)CSc2nc(C3CC3)nc3sc(C)c(C)c23)no1,?,3%,-11%[9.24 µM],-38%,8.2µM*,8.2µM*
Cc1ncc(Cc2ccccc2)c(C2CCN(S(=O)(=O)C[C@]34CC[C@H](CC3=O)C4(C)C)CC2)n1,nt,nt,nt,nt,?,15µM*
